# The source made the active and inactive calls. Rule for the calls: active = hit-call score of the fitted dose curve at least 0.9, where 1 is the maximum; inactive = score below 0.9.
# Test: CCTE_Shafer_MEA_acute_burst_percentage_mean: CCTE's Neural Acute Assay for Percentage of Spikes in a Burst, Shafer Lab (AID 2284017);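 for AC50: curve fitted for loss of signal so potency reflects decreased burst percentage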
# Method: CCTE_Shafer_MEA_acute assay is conducted using Axion Biosystems 48 well microelectrode array (MEA) plates and Maestro recording system. Each well of the MEA plate contains a grid of 16 microelectrodes embedded in the culture surface. Electrically active cells, such as neurons, can be cultured over the electrodes, and electrical activity in these cells can be recorded extracellularly. The spontaneous firing of neurons is captured from each electrode on a microsecond timescale providing both temporally and spatially precise data. […] The CCTE_Shafer_MEA_acute assay uses primary cultures of rat cortical neurons. As these cultures mature over time, neural networks develop functional activity and form cohesive networks in which electrical activity can be highly coordinated. Baseline 40-minute recordings are made on days post-plating 13 or 15, followed by a secondary 40-minute recording after chemical exposure.CCTE_Shafer_MEA_acute_burst_percentage_mean is a component of the CCTE_Shafer_MEA_acute assay. It measures the percentage of spikes (action potential firing) in a single-electrode burst (temporally-clustered groups of spikes) as the number of spikes in bursts divided by the total number of spikes during a recording in a microelectrode array (MEA) using Axion Biosystems Maestro 768 channel amplifier with the AxIS adaptive spike detector. The average of the burst percentages across electrodes is calculated to report a well-level value. The recordings before and after chemical treatment are used to calculate a percent change in the mean burst percentage in each well.Data from the assay component CCTE_Shafer_MEA_acute_burst_percentage_mean was analyzed into 1 assay endpoint. This assay endpoint, CCTE_Shafer_MEA_acute_burst_percentage_mean, was analyzed in the negative analysis fitting direction relative to DMSO as the negative control and baseline of activity. Using a type of functional reporter, gain or loss-of-signal activity can be used to understand electrical activity.
# Spontaneous activity in the cortical cultures was recorded using an Axion Biosystems Maestro 768 channel amplifier and Axion Integrated Studios (AxIS) v1.8 (or later) software. The amplifier recorded from all channels simultaneously (gain = 1200 x; sampling rate = 12.5 kHz/channel): raw signals were filtered with a Butterworth band-pass filter (300-5000 Hz), which filters out slower local field potentials leaving only fast potentials, i.e., "spikes", arising from extracellular currents associated with action potentials (Pine 2006; Wheeler and Nam 2011). On-line spike detection of filtered signals was conducted with the AxIS adaptive spike detector, using a threshold of 8x the root mean squared (rms) noise on each channel. Any electrodes with rms noise levels greater than 5 uV were grounded (e.g., no data were recorded). Once grounded, an electrode was grounded for the duration of the experiment. All recordings were conducted at 37 C. Wells were deemed usable if on the day of the exposure >/= 10 electrodes were active (defined as >/= 5 spikes/min). On DIV 13 or 15, a minimum of three wells from one cortical culture preparation were treated with each compound (0.03-40 uM). Prior to recording baseline activity, each mwMEA plate was placed in the Maestro at 37 C and allowed to sit for 20 min while firing rates stabilized. Baseline activity (40 min) was recorded before the addition of each compound. An additional 40 min of spontaneous activity was recorded in the presence of each compound. Changes in network parameters relative to baseline were assessed following compound treatment.
Structure (SMILES),AC50,outcome
CCC(C)c1ccccc1O (configuration not stated),7.61 µM (active),–
OCC(CO)(CBr)CBr,–,inactive
N=C(N)c1ccc(OCCCCCOc2ccc(C(=N)N)cc2)cc1,26.9 µM (active),–
CCCCc1oc2ccccc2c1C(=O)c1cc(I)c(OCCN(CC)CC)c(I)c1,–,inactive
Oc1c(Cl)cc(Cl)cc1Sc1cc(Cl)cc(Cl)c1O,7.11 µM (active),–
O=C(CCCN1CCC(O)(c2ccc(Cl)cc2)CC1)c1ccc(F)cc1,–,inactive
CCCCC=O,–,inactive
CN(C)CCOC(c1ccccc1)c1ccccc1,5 µM (active),–
CCCCCCCCCCCC,–,inactive
Oc1ccc(Cc2ccccc2O)cc1,–,inactive
CC(=O)Nc1ccc(O)cc1,–,inactive
O=C1NS(=O)(=O)c2ccccc21,–,inactive
